# HT1080 IDH1KD tx: qHTS for induction of synthetic lethality in tumor cells producing 2HG: qHTS for the HT-1080-IDH1KD cell line; 360,000 compounds, 2% hits; HT-1080 IDH1 knockdown viability, ATP luminescence, 48 h; Potency, µM (doses to about 46.1 µM), for inactives: at the highest dose activity, negative = toxicity, usual class: cytotoxic;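 note: potency is the fitted concentration of half-maximal effect; 0% = DMSO wells and -100% = cell-free medium wells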
#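 Viability of IDH1-knockdown HT-1080 fibrosarcoma cells was assessed by CellTiter-Glo after 48 h at 37 °C with titrated compound; concentration-effect curves were classified by fit quality and response size.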
# DT40 TDP1 CPT: qHTS for Inhibitors of human tyrosyl-DNA phosphodiesterase 1 (TDP1): qHTS in cells in presence of CPT; Potency, µM (doses to about 46.2 µM), without a hit: at the top dose activity change, negative = growth inhibition, actives largely listed as inhibitors; chicken DT40 Tdp1-/-;hTDP1 cells + 20 nM CPT, ATP luminescence, 48 h; 420,000 compounds, 12% hits; AID 686979, 2013; note: potency is the fitted concentration of half-maximal effect; nearly all actives have a fitted effect of over 55% in size
#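 Cell growth measured by CellTiter-Glo luminescence after a minimum 48 h, 37 C compound exposure with 20 nM CPT in Tdp1-knockout DT40 cells stably expressing hTDP1, seeded 400/well; qHTS titration format.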
# HT1080-NT tox: qHTS for induction of synthetic lethality in tumor cells producing 2HG: qHTS for the HT-1080-NT fibrosarcoma cell line; HT-1080-NT fibrosarcoma viability, CellTiter-Glo ATP luminescence, 48 h; Potency, µM (titrated, usually from 46.1 µM), for the others: at the top dose activity, negative = less viability, hits mostly cytotoxic; 360,000 compounds, 1.6% hits;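 note: NT is the 2HG producing partner of a matched IDH1 knockdown line; potency is the fitted concentration of half-maximal effect; 0% = DMSO-treated cells and -100% = media-only wells without cells; nearly all actives have a fitted effect of over 55% in size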
#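 Viability by CellTiter-Glo luminescence after 48 h compound exposure at 37C of HT-1080-NT cells (750/well, RPMI, 5% FBS). % activity scaled between DMSO wells and medium-only wells, then curve-fitted and categorized by curve class.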
# TDP1 cell noCPT: qHTS for Inhibitors of human tyrosyl-DNA phosphodiesterase 1 (TDP1): qHTS in cells in absence of CPT; DT40 Tdp1-/- hTDP1 cells, no CPT, ATP luminescence, 48 h; Potency, µM (highest dose often 46.2 µM), without a hit: at the highest dose activity change, negative = growth inhibition, most hits filed as inhibitors; 420,000 compounds, 15% hits; note: potency is the fitted concentration of half-maximal effect; nearly all actives have a fitted effect of over 55% in size
#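 DT40 Tdp1-/-;hTDP1 cells, no CPT (DMSO vehicle only), 400 cells/well; compounds pin-transferred; ≥48 hr, 37 °C; CellTiter-Glo 30 min RT dark, luminescence read.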
# IL-1B inflam inh: qHTS for Inhibitors of Inflammasome Signaling: IL-1-beta AlphaLISA Primary Screen | activity change, % at 57.5 µM | AID 743279, 2014 | THP-1 LPS/ATP IL-1B secretion, AlphaLISA, 16 h; stronger effect = lower value | 360,000 compounds, 4.7% hits; in the data active = activity change below about -50%; inconclusive = mostly about -30% to -49%
#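 THP-1 cells pretreated 1 hr with compounds (up to 57.5 uM final), then stimulated with LPS (250 ng/mL final) plus ATP (1.25 mM final); secreted IL-1B measured by AlphaLISA after 16 hr, decreased signal indicating inhibition.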
# * hit, by the source's call; u = inconclusive; x = no result shown; [ ] = dose if it differs, or a comment. Rows were chosen to be rich in hits. Some 19% of all compounds tested hit in one or more screens of this group. Unless noted, calls come from the whole dose curve; as a rule, active = well fitted curve in the direction sought with a large enough effect; inconclusive = small, poorly fitted or top-dose-only effect, or another doubt; inactive = no such curve, though single readings can be large; an effect the other way counts as inactive or inconclusive. Unless noted, % is set by controls: 0 for no effect and ±100 for the full control effect.
SMILES,HT1080 IDH1KD tx,DT40 TDP1 CPT,HT1080-NT tox,TDP1 cell noCPT,IL-1B inflam inh
N/C(=N\OC(=O)c1ccccc1Cl)c1ccncc1,-14%,-28%,-19%,-14%,29
COc1ccc(C2(C)NC(=O)N(CC(=O)Nc3ccc4ccccc4c3)C2=O)cc1OC (configuration not stated),-16%,-8%,u,u,-55*
CN(C)C=NC(=O)/C(C#N)=C/c1ccccc1,-2%,9%,3%,9%,0
C#CCN(C[C@H]1[C@H](OC(=O)NCc2ccccc2F)[C@H](OC(=O)NCc2ccccc2F)C[C@@H](C(=O)OC)[C@H]1C(=O)OC)S(=O)(=O)c1ccc(C)cc1,-4%,4.6µM*,-2%,6.5µM*,-18
COc1ccc(-c2cn(CCC(=O)NCc3ccc(C)cc3)c(CCN)n2)cc1,-1%,u,-2%,-20%,-17
Cc1cc(C)cc(-n2nnnc2SCC(=O)Nc2cccc(NC(=O)c3ccco3)c2)c1,-25%,u,-4%,u,-52*
COc1cc(NC(=O)c2noc3c2CCc2ccccc2-3)cc(OC)c1OC,x,7.3µM*,x,16µM*,x
COc1ccc(NC(=O)C2(C)CCN2Cc2csc3ccccc23)cc1OC (configuration not stated),u,15µM*,-23%,15µM*,-15
CCc1c(C)sc2c1CCN(Cc1ccccc1C#N)C2c1ccccc1 (configuration not stated),x,9.2µM*,x,u,x
Cc1cn([C@H]2C[C@H](O)[C@@H](/C=C/C(=O)NCc3ccco3)O2)c(=O)[nH]c1=O,5%,12%,0%,12%,0
CC(C)C(C(=O)NCc1ccccc1)N(C)Cc1ccc(Cl)c(Cl)c1 (configuration not stated),u,u,u,u,0
CCN(C(=O)CSc1nc(-c2ccc(C(C)C)cc2)no1)c1cccc(C)c1,x,15µM*,x,u,x
CS(=O)(=O)N1CCc2cc(-c3csc(NCC4CCCO4)n3)ccc21 (configuration not stated),1%,-25%,0%,-27%,-68*
CCN(Cc1ccc2c(c1)OCO2)C(=O)CSc1nc(C)nc2sc(C)c(C)c12,0%,u,3%,u,-17
CN1CCN(C2Cc3ccc(F)cc3Sc3cc(F)c(Cl)cc32)CC1 (configuration not stated),u,18µM*,26µM*,10µM*,-97*
COc1ccc(OCC(=O)NCc2ccc3c(c2)CCN3C(=O)c2cccc(C)c2)cc1,x,1.8µM*,x,1.8µM*,x
CCOC(=O)N(C)c1c(CC)nc2c(OCc3cc(Cl)cc(Cl)c3)cccn12,u,u,u,21µM*,u
COc1cccc(-c2nc(NC(C)C)c3ccccc3n2)c1O,u,u,u,21µM*,u
COC(=O)c1cc2c(cc1NC(=O)c1c(C)nn(-c3ccc(C)cc3)c1-n1cccc1)OCO2,x,-5%,x,u,x
CC(=O)c1cccc(NC(=O)c2sc3nc4n(c(=O)c3c2C)CCCC4)c1,12%,u,10%,-5%,-16
COCCn1c(SCC(=O)Nc2cc(C)on2)nc2c([nH]c3ccccc32)c1=O,5%,u,-16%,u,21
CC(C)C(C)NC(=O)COc1ccc(OCc2ccccc2)cc1 (configuration not stated),-3%,u,-6%,u,23
COc1cc(C(=O)Nc2ccc3c(c2)ncn3C)cc(OC)c1OC,u,4.1µM*,u,2.9µM*,82
CC(C)C1=NN(C(=O)c2ccccc2)C(O)(C(C)(C)C)C1 (configuration not stated),13%,u,11%,6.5µM*,6
CC1=NN(C(=O)COc2ccccc2)C(O)(c2ccccc2)C1 (configuration not stated),6%,5.8µM*,10%,u,13
SMILES,HT1080 IDH1KD tx,DT40 TDP1 CPT,HT1080-NT tox,TDP1 cell noCPT,IL-1B inflam inh
CSCC[C@H](NC(=O)C1CCN(S(=O)(=O)c2ccc(C)cc2C)CC1)c1nc2ccccc2[nH]1,-1%,u,-4%,u,u
O=C(COc1ccccc1)Nc1cc(S(=O)(=O)N2CCOCC2)ccc1N1CCCC1,20%,-19%,6%,-7%,15
O=c1c2ccccc2oc2cc(NCCCN3CCOCC3)ccc12,-1%,u,-4%,u,-51*
O=C(Nc1ccc2nc(C(F)(F)F)[nH]c2c1)[C@@H]1O[C@H](CO)[C@@H](O)[C@H]1O,14%,3%,11%,-7%,-20
Cn1c(CCNC(=O)C2CC23CCN(C(=O)C2=CCCC2)CC3)nc2ccccc21 (configuration not stated),x,9%[9.04 µM],x,-22%,x
OC1CCN(c2c3c(nc4cc(-c5ccc(Cl)cc5)nn24)CCC3)CC1,-12%[9.24 µM],23µM*,-6%,21µM*,u
CCOc1ccc(CCN2CN(CC)CNC2=S)cc1OCC,1%,-18%,-4%,21µM*,14
Cc1cc(C)cc(C(=O)Nc2cccc(-c3nc4ncccc4o3)c2C)c1,x,1%,x,-15%,x
CCOC(=O)C1=C(CN(CC)Cc2ccccc2)NC(=O)NC1c1ccc(OC)cc1 (configuration not stated),x,u,x,-9%,x
COc1cc(OC)cc(-c2c(C#Cc3ccsc3)c3cc(-c4ccc(OC)c(OC)c4)ccc3n2C)c1,0%,-9%,0%,-15%,24
CCC1=Nc2cc(C(=O)NCc3ccccc3Cl)ccc2Sc2ccc(C)cc21,x,5.2µM*,x,3.3µM*,x
COCc1c(C(=O)N2CCN(C3CCCC3)CC2)cnn1-c1nccc(-c2cccs2)n1,x,-1%[9.04 µM],x,-22%,x

# Compound activity: PubChem BioAssay, National Center for Advancing Translational Sciences (NCATS)
